# Results taken from ChEMBL document CHEMBL3433997, “St. Jude Leishmania screening dataset” (2016).
# How the values were obtained:
# Format in all cases: functional
# [1] = biological target: Solute carrier family 2, facilitated glucose transporter member 1 (Homo sapiens) (UniProt P11166); assay: ST_JUDE_LEISH: Cytotoxicity at 2uM final concentration against transgenic Leishmania Mexicana promastigotes LmGLUT1 that are glucose transport deficient and complemented with the human glucose transporter GLUT1. Activity is measured by DNA content using SYBR green in vitro
# Sequence of Solute carrier family 2, facilitated glucose transporter member 1 (Homo sapiens) (P11166 whole entry): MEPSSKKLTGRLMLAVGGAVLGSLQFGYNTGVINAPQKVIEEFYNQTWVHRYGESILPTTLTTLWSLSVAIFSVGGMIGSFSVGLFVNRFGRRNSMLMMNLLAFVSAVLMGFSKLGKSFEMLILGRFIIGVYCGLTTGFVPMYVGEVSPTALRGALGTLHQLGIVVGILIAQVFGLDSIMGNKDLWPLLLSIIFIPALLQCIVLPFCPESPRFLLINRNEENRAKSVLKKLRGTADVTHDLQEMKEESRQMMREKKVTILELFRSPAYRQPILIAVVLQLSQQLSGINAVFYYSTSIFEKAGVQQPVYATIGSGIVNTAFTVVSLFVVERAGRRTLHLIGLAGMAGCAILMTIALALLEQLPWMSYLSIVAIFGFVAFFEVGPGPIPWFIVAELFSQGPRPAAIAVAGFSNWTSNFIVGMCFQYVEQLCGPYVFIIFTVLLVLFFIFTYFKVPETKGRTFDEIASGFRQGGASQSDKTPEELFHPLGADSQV
# [2] = biological target: Hexose transporter 1 (Plasmodium falciparum) (UniProt O97467); assay: ST_JUDE_LEISH: Cytotoxicity at 2uM final concentration against transgenic Leishmania Mexicana promastigotes LmPfHT that are glucose transport deficient and complemented with the Plasmodium falciparum hexose transporter. Activity is measured by DNA content using SYBR green in vitro
# [3] = biological target: Glucose transporter (Leishmania mexicana) (UniProt O61059); assay: ST_JUDE_LEISH: Cytotoxicity at 2uM final concentration against transgenic Leishmania Mexicana promastigotes LmGT2 that are glucose transport deficient and complemented with the L. Mexicana glucose transporter 2. Activity is measured by DNA content using SYBR green in vitro
Compound,inhibition [1] [%],inhibition [2] [%],inhibition [3] [%]
Oc1ccc(Nc2nc(NCc3ccccc3)c3ccccc3n2)cc1,30.1,27.1,10.6
CN1CCN(c2ccnc3ccc(NC(=O)Cc4ccc5ccccc5c4)cc23)CC1,0.96,2.53,2.12
COc1ccc(NC(=O)CCNc2cc(C)nc(NCCc3ccccc3)n2)cc1,4.71,4.04,2.42
CC(=O)Nc1nc(C(=O)Nc2ccc(-c3cccc(-c4nc5ccccc5[nH]4)c3)cc2)cs1,1.93,2.85,0.42
Cc1csc(NC(=O)c2cn(-c3ccccc3)nc2-c2cccs2)n1,6.04,4.44,0.74
OCC(CO)(CO)NCc1ccc2c3c(cccc13)-c1ccccc1-2,12.1,14.8,8.44
O=C(/C=C/c1ccc(Cl)c(Cl)c1)NCCCCCN1CCCN(C(=O)Nc2ccc(Br)cc2)CC1,10.6,10.3,10.2
CCCCNc1cc(C)nc(NCc2ccccc2)n1,22.1,16.4,5.11
COc1ccccc1-c1[nH]c2ccccc2c1CN1CCC(c2c(C)cccc2C)CC1,16.3,16.1,11
CC(C)c1ccc(CN2CCCCC(NC(=O)c3cc(-c4ccccc4Cl)cs3)C2)cc1 (centres undefined),-0.41,-1.98,-4.09
CN1CCCC1CCNC(=O)[C@H](CC1CCCCC1)NC(=O)c1ccc(O)c(-c2ccc(Cl)c(Cl)c2)c1 (some centres undefined),8.26,10.3,6.63
CCCc1cc(N2CCC(N3CCCC3)CC2)nc(Nc2ccc(OC)cc2)n1,1.06,2.18,0.63
Cc1cc(C(=O)CSc2nc3ccccc3n2-c2ccccc2)c(C)n1C1CCS(=O)(=O)C1 (centres undefined),0.82,-1.32,0.44
